# Data: PubChem BioAssay AID652048 (National Center for Advancing Translational Sciences (NCATS), 2013)
# About 2,400 (0.59%) of roughly 410,000 compounds were called active. The sample holds actives, similar compounds and a random draw of the others, so the mix is not that of the screen. Values without a mark were called inactive. Rule as the data show it: active = max activation above about 30%; inactive = the rest.
# Target: D(3) dopamine receptor (Homo sapiens) (UniProt P35462)
# Assay: qHTS of D3 Dopamine Receptor Agonist: qHTS; also: 0% is about no effect
# Conditions: D3R DiscoveRx beta-arrestin cells, luminescence, 90 min; stronger effect = higher value
# Outline: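 Cells at 1500/well, incubated overnight, then treated with pinned compounds (dopamine as control) for 90 min at 37 degrees C. DiscoveRx reagent added for 30 - 60 minutes at room temperature; luminescence read.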
# Chain of D(3) dopamine receptor (Homo sapiens) (P35462 whole entry, looked up): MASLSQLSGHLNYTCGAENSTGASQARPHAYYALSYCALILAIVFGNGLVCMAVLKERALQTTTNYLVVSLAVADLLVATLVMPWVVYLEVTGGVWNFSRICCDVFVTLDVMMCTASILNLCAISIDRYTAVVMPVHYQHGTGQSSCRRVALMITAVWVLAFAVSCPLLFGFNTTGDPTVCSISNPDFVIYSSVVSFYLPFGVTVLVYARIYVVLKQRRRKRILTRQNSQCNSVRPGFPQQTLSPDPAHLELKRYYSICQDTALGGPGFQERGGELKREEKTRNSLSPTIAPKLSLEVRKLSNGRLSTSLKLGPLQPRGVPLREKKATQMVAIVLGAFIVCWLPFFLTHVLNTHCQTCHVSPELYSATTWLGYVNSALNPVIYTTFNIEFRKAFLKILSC
row,SMILES,max activation
1,CCCCNc1c(-c2cccc(Sc3ccc(OC)cc3)c2)nc2ccccn12,13.9%
2,CCOc1ccc(Nc2oc(/C=C/c3ccc(F)cc3)nc2C#N)cc1,-13.3%
3,COc1ccc(-n2nnc(-c3nsc(NC(=O)c4ccc(C)c(C)c4)n3)c2C)cc1Cl,41.8% (active)
4,CCCCSc1ncnc2c1sc1nc(N3CCOCC3)c3c(c12)CCCC3,-9.06%
5,Cc1ccc(NC(=O)C2CCN(S(=O)(=O)c3cc(-c4noc(C)n4)ccc3C)CC2)c(C)c1,-12.1%
6,Cn1c(=O)c(=O)n(C)c2cc(S(=O)(=O)CCC(=O)N3CCCCC3)ccc21,-3.93%
7,Cc1cccc(N2CCN(S(=O)(=O)c3ccc4[nH]c5c(c4c3)CCCCC5)CC2)c1C,-5.55%
8,CCOc1ccccc1NC(=O)Cc1cccs1,49.3% (active)
9,CCOc1ccc(/C=C/C(=O)OCC(=O)c2ccccc2OC)cc1OC,3.52%
10,CCCN(CCC)CCNC(=O)Cn1cnc2sc(C)c(S(=O)(=O)N3CCC(C)CC3)c2c1=O,-7.98%
11,CCOc1cc(/C=C(\C#N)C(=O)Nc2ccccc2C)ccc1OCc1cc(=O)n2nc(CC)sc2n1,-12.7%
12,O=S(O)CNc1ccc(S(=O)(=O)c2ccc(NCS(=O)O)cc2)cc1,-10.5%
13,CCOC(=O)c1c(NC(=O)/C=C/c2ccc(OC)cc2)sc2c1CCC(C)C2 (centres undefined),59.2% (active)
14,O=C(NC1CCCCC1)c1ccc2c(c1)N(Cc1ccc(Cl)cc1)C(=O)c1ccccc1S2=O (centres undefined),3.22%
15,CN(Cc1cccc2ncccc12)C(=O)CC1C(=O)NCCN1Cc1ccc(F)cc1 (centres undefined),32.9% (active)
16,Cc1ccc(CN2CCC(CNC(=O)c3cnn(-c4ccccc4Cl)c3C3CCN(C(=O)OC(C)(C)C)CC3)CC2)cc1,-13.6%
17,COc1cc(NS(=O)(=O)c2cccs2)cc(OC)c1,-2.4%
18,CCOCCn1c(-c2ccccc2)nc2ccccc21,65.4% (active)
19,CCOc1cccc2sc(N3CCN(C(=O)C4CC4)CC3)nc12,-4.91%
20,CCc1ccc(-n2nnc(-c3nc(-c4ccccc4)no3)c2C)cc1,6.45%
21,CCN1CCN(C(=O)c2ccc(CN(c3ccc(C)c(C)c3)S(C)(=O)=O)cc2)CC1,-12.8%
22,Cc1ccc(C)c(S(=O)(=O)n2nc(C)c(S(=O)(=O)N3CCC(C)CC3)c2C)c1,3.28%
23,COc1cc(Cl)c(NC(=O)C(NS(=O)(=O)c2cccs2)C(C)C)c(OC)c1 (centres undefined),6.54%
24,Oc1ccc(-c2nc3ccc(Cl)cn3c2Nc2ccc3c(c2)OCO3)cc1,6.89%
25,COc1ccc(-c2cc(-c3nc(-c4cc(OC)c(OC)c(OC)c4)no3)[nH]n2)c(OC)c1,5.61%
26,Cc1ccc(CNC(=O)Cc2cn(C)c3ccccc23)cc1,-3.47%
27,CC(C)(C)OC(=O)N1CCC(c2c(C(=O)N3CCN(c4cccc(Cl)c4)CC3)cnn2-c2cccc(Cl)c2)CC1,-9.63%

row,SMILES,max activation
1,CCCC(=O)Nc1ccc2oc(-c3ccc(O)c(Br)c3)nc2c1,6.09%
2,CS(=O)(=O)N(Cc1ccc(Cl)cc1)c1ccc(C(=O)NCCSCc2ccco2)cc1,0.47%
3,CCN1C(=NCCc2cccnc2)N[C@@H](c2ccccc2)C(C(=O)OC)=C1C,-55.8%
4,O=C1OC(/C=C/c2ccccc2)=NC/1=C/c1ccco1,30.1% (active)
5,CS(=O)(=O)N1CCC(C(=O)N2CCN(c3ccccc3)CC2)CC1,6.05%
6,COC(=O)c1cc(NC(=O)CCc2c(C)nc3c4c(C)cc(C)nc4nn3c2C)cc(C(=O)OC)c1,-21.8%
7,Cc1ccccc1NC(=O)c1c(NC(=O)c2ccccc2F)sc2c1CCC(C)C2 (centres undefined),4.23%
8,CCNS(=O)(=O)c1cc(-c2nnc(Nc3cccc(C(F)(F)F)c3)c3ccccc23)ccc1C,13.3%
9,COc1ccc(NC(=O)CSc2nc3ccccc3[nH]2)cc1,0.0768%
10,Cc1ccc(NC(=O)CN(C)C(=O)Cn2nnc(-c3ccccc3)n2)cc1,5.42%
11,CSc1ccc(CCNC(=O)C2CCN(c3nnc(-n4cccc4)s3)CC2)cc1,-2.44%
12,O=C(CSc1nnc(Cn2cnc3ccccc32)o1)c1ccccc1,2.49%
13,Cc1ccccc1CSc1nc2c([nH]c3ccccc32)c(=O)n1C,-3.75%
14,Cc1cc(C(=O)Nc2cccc(C(F)(F)F)c2)c2c(C)nn(-c3cccc(F)c3)c2n1,8.25%
15,Cc1noc(C)c1C(=O)NCCc1ccc(S(N)(=O)=O)cc1,4.23%
16,COc1ccc(OC)c(CN2CCN(C(=O)CNC(=O)c3cc(C)cc(C)c3)CC2)c1,48.9% (active)
17,Cc1ccccc1CN1CCC(CNC(=O)c2cc3ccc4cccnc4c3[nH]2)CC1,-21.1%
18,O=C(CCn1ccc2cc(S(=O)(=O)N3CCCC3)ccc21)NCc1cccc(Cl)c1,-1.61%
19,Cc1cccc(N2CCN(C(=O)c3ccc4c(c3)CCN4S(=O)(=O)c3ccccc3)CC2)c1C,-0.325%
20,COc1cc(C(=O)N2CCN(C/C=C/c3ccccc3)CC2)cc(OC)c1C,49.9% (active)
21,Cc1cccc(C(=O)OC(C)C(=O)NC2CCCc3ccccc32)c1O (centres undefined),-10.5%
22,COc1ccccc1C(=O)NC(CCSC)C(=O)N1CCN(C/C=C/c2ccccc2)CC1 (centres undefined),-0.587%
23,CCOC(=O)CSC1=C(C#N)C(c2sccc2C)CC(=O)N1 (centres undefined),31.9% (active)
24,Cc1cc(/C=C2/SC(=O)N(CC(=O)OC(C)C)C2=O)c(C)n1C,30.2% (active)
25,N#CCSc1nc2ccc(N3CCOCC3)cc2c(=O)n1CCc1ccccc1,3.32%
26,COc1ccc(OC)c(CCNC(=O)c2nn(C)c3c2CS(=O)(=O)c2ccccc2-3)c1,2.65%
27,O=C(Nc1cc(Br)ccc1F)c1nc[nH]c1C(=O)NCc1ccccc1,-7.03%
